# Screening results: PubChem BioAssay, National Center for Advancing Translational Sciences (NCATS)
# GLS inh: blocks human kidney-isoform glutaminase activity. O94925. GLS enzymatic activity, qHTS titration. Potency, µM (top dose mostly 45.5 µM), for the others: top-dose activity change, negative = inhibition, most hits filed as inhibitors. 410,000 compounds, 0.21% hits; note: % is set by controls: 0 for no effect and ±100 for the full control effect
#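 Two-point fluorescence kinetic (t0, 30 min RT) for hKGA; glutamate detected via glutamate oxidase–HRP–Amplex Red. Substrate: 1 mM L-glutamine solution; buffer 45 mM KH2PO4, pH 8.2.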
# JMJD2A Tudor inh: inhibitors of human JMJD2A Tudor domain; O75164; AlphaScreen JMJD2A-Tudor / H3K4me3 peptide binding; Potency, µM (top dose mostly 114 µM), for inactives: at the top dose activity change, negative = inhibition, most hits filed as inhibitors; 390,000 compounds, 4.4% hits; note: % is set by controls: 0 for no effect and ±100 for the full control effect; nearly all actives have a fitted effect of over 50% in size
# BAZ2B block: blocks human BAZ2B; Q9UIF8; AlphaScreen BAZ2B-H3K14Ac peptide displacement; Potency, µM (series often up to 114 µM), inactives show at the top dose activity change, negative = inhibition, hits mostly inhibitors; 360,000 compounds, 4.4% hits; AID 504333; note: % is set by controls: 0 for no effect and ±100 for the full control effect; nearly all actives have a fitted effect of over 60% in size
#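 Compounds, titrated to a top concentration of 110 uM, were incubated 30 min at room temperature with preformed BAZ2B/acetyl-K14 H3 peptide complex (50 nM each). Proximity signal was measured by AlphaScreen after 20 min with beads.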
# G9a inh: blocks human histone lysine methyltransferase G9a | Q96KQ7 | G9a H3K9 monomethylation, AlphaScreen, 2 h | Potency, µM (top dose mostly 102 µM), for inactives: top-dose activity, negative = inhibition, usual class: inhibitors | 350,000 compounds, 8.8% hits | AID 504332; note: % is set by controls: 0 for no effect and ±100 for the full control effect; nearly all actives have a fitted effect of over 75% in size
# Target sequence (Q96KQ7 913-1193 limits assumed): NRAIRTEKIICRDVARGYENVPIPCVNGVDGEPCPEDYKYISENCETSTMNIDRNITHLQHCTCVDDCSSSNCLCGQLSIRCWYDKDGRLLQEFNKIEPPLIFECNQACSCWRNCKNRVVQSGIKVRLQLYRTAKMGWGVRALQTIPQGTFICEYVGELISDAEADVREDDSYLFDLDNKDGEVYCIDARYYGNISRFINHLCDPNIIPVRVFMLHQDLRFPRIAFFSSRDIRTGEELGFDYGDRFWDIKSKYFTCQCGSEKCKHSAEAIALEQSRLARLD
#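 G9a (20 nM) was preincubated 15 min with compound, then reacted 2 h at room temperature with 500 nM biotin-H3K9 peptide and 20 µM SAM. Monomethyl-H3K9 detected by AlphaScreen using anti-H3K9me1 antibody.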
# HP1b chromo inh: HP1-beta chromodomain-methylated histone interaction inhibition; P83916; AlphaScreen HP1-beta / biotin-H3K9me3 peptide binding; Potency, µM (highest dose often 114 µM), without a hit: at the top dose activity change, negative = inhibition, hits mostly inhibitors; 390,000 compounds, 0.56% hits; note: nearly all actives have a fitted effect of over 70% in size
# Target sequence (P83916 whole entry, looked up): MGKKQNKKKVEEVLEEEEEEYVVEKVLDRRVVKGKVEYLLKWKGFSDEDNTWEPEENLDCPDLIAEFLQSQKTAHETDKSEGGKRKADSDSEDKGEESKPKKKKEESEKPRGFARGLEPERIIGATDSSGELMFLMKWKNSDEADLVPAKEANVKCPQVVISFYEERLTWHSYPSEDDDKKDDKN
#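 HP1-beta protein (50 nM final) preincubated 30 min at room temperature with biotinylated H3(1-18)K9me3 peptide (50 nM) in PBS pH 7.4, 0.01% Tween-20, then compound added for 30 min. AlphaScreen streptavidin donor/nickel chelate acceptor beads (10 ug/mL final), 30 min dark, luminescence read.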
# Starred values were filed as active, the others as inactive; ? = inconclusive; . = no result given; [ ] = remark or other dose. A selection: hits, their analogues and other compounds. The true share with any hit is near 10%. Calls come from the whole dose curve; as a rule, active = well fitted curve in the direction sought with a large enough effect; inconclusive = small, poorly fitted or top-dose-only effect, or another doubt; inactive = no such curve, though single readings can be large; an effect the other way counts as inactive or inconclusive. Potency is the fitted concentration of half-maximal effect.
SMILES,GLS inh,JMJD2A Tudor inh,BAZ2B block,G9a inh,HP1b chromo inh
COc1ccccc1-c1ccc2c(c1)C(C)(Cc1ccc(F)c(Cl)c1)C(=O)N2 (stereo unspecified),1%,.,.,.,.
O=C(NCC(c1ccc(Cl)cc1)N1CCCCC1)c1ccccc1 (stereo unspecified),1%,-11%,-9%,3%[59 µM],34%
Cc1ccc(Cl)cc1Nc1nc(-c2sc(NC(=O)C(C)(C)C)nc2C)cs1,0%,?,56µM*,?,13%
CCN1CCOC(=O)C1CC(=O)Nc1ccccc1C(F)(F)F (stereo unspecified),-2%,-34%,-39%,2.2µM*,-17%
CNc1ncnc2ccc(-c3c(C)noc3C)cc12,.,.,?,2%[12.7 µM],.
O=C(O)CSc1ncnc2nc[nH]c12,-1%,-18%,-2%,-29%[59 µM],34%
COC(=O)c1sc(NC(=O)COc2ccc(OC)cc2)nc1C,0%,-10%,.,.,37%
CN(C1CCCCC1)S(=O)(=O)c1ccc2c(c1)c(=O)c(C(=O)N1CCN(c3ccccc3)CC1)cn2C,-5%,2%,.,5%[59 µM],53%
CC(=O)Nc1nonc1-c1nnc(SCC(=O)Nc2cccc(F)c2)n1-c1ccccc1,1%,-15%,-15%,3%[59 µM],13%
CCN(C(=S)Nc1ccc(Oc2ccccc2)cc1)c1ccccc1,9%,-7%,-4%,4%,-2%
Cc1nc(S/C(=C/c2ccc(OCc3ccc(C(=O)O)cc3)cc2)C(=O)O)n[nH]1,?,2.8µM*,?,?,15%
CN1CCC(N(C)CC(O)c2ccccc2)CC1 (stereo unspecified),4%,3.5µM*,50µM*,8.9µM*,-8%
S=C(Nc1ccc(N2CCOCC2)cc1)Nc1ccc2nc(-c3ccco3)c(-c3ccco3)nc2c1,39%,?,?,32µM*,-53%
Cc1sc2ncnc(SCC(=O)NC(=O)c3cccn3C)c2c1C,4%,-25%,-21%,32µM*,4%
CN1CCN(CCC(=O)N/N=C/c2cc3c(cc2[N+](=O)[O-])OCO3)CC1,-3%,4µM*,-30%,?,-1%
O=C(NNS(=O)(=O)c1ccc(Br)cc1)c1csnn1,27%,?,-6%,50µM*,-4%
Cc1cc(N(CCO)CCO)ccc1C(c1ccc(N(CCO)CCO)cc1C)c1ccccc1Cl,16%,28µM*,45µM*,7.9µM*,?
CC1=C(C(=O)NCc2cccc(Cl)c2)C2(CCCCCC2)OC1=O,-11%,-12%,10%,1%[59 µM],7%
Cc1cc(C)c(Cn2c3ccccc3c3cnn(CC(=O)NCCCc4ccccc4)c(=O)c32)c(C)c1,-1%,?,-3%,3%[59 µM],36%
CCOc1cc(/C=C2\C(=O)N(c3ccc(C(N)=O)cc3)N=C2C)ccc1OC(=O)c1cccs1,?,-28%,50µM*,45µM*,-21%
Fc1ccc(N=c2ssnc2Cl)c(F)c1,?,22µM*,50µM*,1.6µM*,5.6µM*
COc1ccc(C(C(=O)NCc2ccccc2)N(C(=O)Cn2nnc3ccccc32)c2cccc(OC)c2)cc1 (stereo unspecified),7%,1%,1%,1%[59 µM],23%
CN(C)CCCN1c2ccccc2C(C)(C)c2ccccc21,57%,.,.,?,.
CCn1c(SCC(=O)c2cc(C)ccc2C)nc2cc(S(=O)(=O)N3CCOCC3)ccc21,1%,-9%,-9%,25µM*,20%
O=C(Nc1cccc(C(F)(F)F)c1)Nc1ccc2nc([C@@H]3O[C@H](CO)[C@@H](O)[C@H](O)[C@H]3O)[nH]c2c1,9%,.,.,.,.
SMILES,GLS inh,JMJD2A Tudor inh,BAZ2B block,G9a inh,HP1b chromo inh
OCC1CCCN(C(=S)Nc2ccc(Nc3ccccc3)cc2)C1 (stereo unspecified),?,?,?,18µM*,?
O=C1C(=O)N(CCCN2CCOCC2)C(c2ccc([N+](=O)[O-])cc2)/C1=C(/O)c1ccc2c(c1)OCO2 (stereo unspecified),17%,-14%,-21%,50µM*,30%
COC1(OC)N=C(N)C2(C#N)C(c3ccc(F)cc3)C12C#N (stereo unspecified),-9%,-28%,-33%,25%[12.7 µM],11%
CCOc1ccc(N2C(=O)CC(Sc3n[nH]c(-c4ccccc4)n3)C2=O)cc1 (stereo unspecified),-9%,4.5µM*,-11%,-16%[0.501 µM],?
COc1cccc(Cn2c(=O)c(CCc3ccccc3)nc3cnc(OC)nc32)c1,.,.,.,-21%[12.7 µM],.
Cc1cccc(Nc2nc(N3CCCCC3)nc(N3CCCCC3)n2)c1,11%,7%,3%,-2%[59 µM],28%
Cc1ccccc1NS(=O)(=O)c1ccc2[nH]c3c(c2c1)CCCCC3,6%,45µM*,-29%[57.1 µM],?,-33%
COCc1cc(=O)[nH]c(/N=C(\N)Nc2ccc(C)cc2C)n1,0%,-8%[11.4 µM],6%,5%,61%
Nc1ccc(N2CCN(C(=O)c3ccco3)CC2)cc1,56%,?,?,20µM*,-7%
CN(C)CCCNCCCNC(=O)/C(=N\O)c1ccccn1,35%,?,50µM*,7.9µM*,32%
CC(C)c1nc(SCC(=O)c2ccc(F)cc2)c2ccccc2n1,2%,118%,49%,40µM*,104%
CCOC(=O)C1CCCN(Cc2nc(N)nc(Nc3ccc(Cl)cc3)n2)C1 (stereo unspecified),-15%,18%[11.4 µM],50µM*,?,32%
CC(=O)N1CCCc2cc(S(=O)(=O)N(C)CC(=O)Nc3cccc(Cl)c3C)ccc21,-10%,-15%,2%,8%[59 µM],12%[57 µM]
COC(=O)C(C(C)=O)C1=C/C(=N\S(=O)(=O)c2ccc(C)cc2)c2ccccc2C1=O (stereo unspecified),52%,-23%,-10%,45µM*,-20%
CCn1c(-c2ccccc2)csc1=Nc1ccc(O)cc1,7%,32µM*,20µM*,3.5µM*,?
COc1cc(CN2CCN(Cc3cccc(OC)c3OC)CC2)cc(OC)c1,-7%,4µM*,18µM*,45µM*,35µM*
S=c1[nH]c2ccccc2n1CCc1ccncc1,2%,?,.,.,45%
Cc1ccc(Cl)cc1NC(=O)Cn1nc2c(cc1=O)CC(C)CC2 (stereo unspecified),-2%,-5%,3%,14%[59 µM],24%[57 µM]
